# From PubChem BioAssay (EPA / NIEHS)
# Values joined by “and” are separate entries in the source; they are usually repeats but may differ in a detail not shown here. Equal values may be shown once. Results filed as inconclusive are left out. Active and inactive are the calls of the source. Rule for the calls, unless noted: active = hit-call score of the fitted dose curve at least 0.9, where 1 is the maximum; inconclusive = response in the unintended direction; inactive = score below 0.9.
# Legend:
# [1] = molecular target: Androgen receptor (Homo sapiens) (UniProt P10275); assay: ATG_AR_TRANS: Attagene TRANS-FACTORIAL HepG2 Assay for human Androgen Receptor (AR) (AID 2282973); conditions: HepG2 Attagene TRANS-FACTORIAL AR reporter transcription
# Outline: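 Steps: transfect HepG2 with multiple GAL4-UAS reporter transcription units (TRANS format, exogenous NR-Gal4 protein); dose 24 h; isolate RNA, reverse-transcribe, PCR-amplify, FAM-label, HpaI-digest; resolve by capillary electrophoresis. Positive direction vs DMSO.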
# [2] = Tanguay_ZF_120hpf_MUSC: Oregon State University Tanguay Lab 120 Hour Post-fertilization zebrafish Assay for Muscle Malformation (AID 2284401; active = hit-call score of the fitted dose curve at least 0.9, where 1 is the maximum; inactive = score below 0.9)
# Outline: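 Dechorionated Tropical 5D wild-type zebrafish embryos exposed statically from 6 to 120 hpf at 28C, one per well, in 0.64% DMSO. Muscle malformation scored present/absent by brightfield microscopy at 120 hpf, fitted against DMSO.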
# [3] = molecular target: human CYP4F12, CYP4F12 (gene 66002) (UniProt Q9HCS2); assay: NVS_ADME_hCYP4F12: NovaScreen (NVS) CYP450-related Enzyme Activity (ADME) Assay for human CYP4F12 (AID 2283111)
# Outline: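 Cell-free fluorescence assay of recombinant human CYP4F12 activity on a specific substrate, read 0.5 h after dosing. Primary screen in duplicate at 10 uM, then concentration series for actives; loss of signal fitted against acetonitrile negative control.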
# [4] = molecular target: human Acetylcholinesterase (AChE), ACHE (gene 43) (UniProt P22303); assay: NVS_ENZ_hAChE: NovaScreen (NVS) Enzymatic Assay for human Acetylcholinesterase (AChE) (AID 2283129)
# Outline: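 Cell-free colorimetric enzyme-activity assay; compounds read 0.33 hour after dosing, loss of signal vs DMSO baseline. Primary screen in duplicate at 25 uM single concentration, with active compounds retested in concentration series.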
# [5] = molecular target: Protein deacetylase HDAC6 (Homo sapiens) (UniProt Q9UBN7); assay: NVS_ENZ_hHDAC6: NovaScreen (NVS) Enzymatic Assay for human Histone Deacetylase 6 (HDAC6) (AID 2283164)
# Outline: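 Recombinant human HDAC6 with fluorescent substrate, 1 h; product separated from substrate by electrophoretic mobility shift. Primary screen in duplicate at 25 uM; actives retested singly in concentration-response up to 50 uM, fitted relative to DMSO.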
# [6] = system: rat Monoamine Oxidase, MAO-A, Central (MAOAC), gene 29253; assay: NVS_ENZ_rMAOAC: NovaScreen (NVS) Enzymatic Assay for rat Monoamine Oxidase, MAO-A, Central (MAOAC) (AID 2283243);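 note: potency refers to inhibition seen as signal drop below DMSO baseline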
# Outline: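 Rat brain tissue extract used as enzyme source in a cell-free radiometric assay, read by scintillation counting 1.5 hours after dosing. Loss of signal relative to DMSO baseline scored; primary screen at 25 uM in duplicate, actives followed up in concentration series.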
# [7] = molecular target: human CYP2J2, CYP2J2 (gene 1573) (UniProt P51589); assay: NVS_ADME_hCYP2J2: NovaScreen (NVS) CYP450-related Enzyme Activity (ADME) Assay for human CYP2J2 (AID 2283106)
# Outline: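 Cell-free assay of recombinant CYP2J2 with a fluorogenic substrate, read 1 h after dosing; loss of signal versus acetonitrile. Primary screen at 10 uM in duplicate, then concentration-response up to 20 uM for chemicals passing threshold (e.g., 30% inhibition).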
# [8] = molecular target: rat CYP2D1, Cyp2d1 (gene 266684) (UniProt P10633); assay: NVS_ADME_rCYP2D1: NovaScreen (NVS) CYP450-related Enzyme Activity (ADME) Assay for rat CYP2D1 (AID 2283122)
# Outline: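 Cell-free fluorescence enzyme-activity assay on extracted rat CYP2D1 protein, read 0.75 h after dosing. Primary screen in duplicate at 10 uM; qualifying chemicals then run in concentration-response to 20 uM max, loss-of-signal versus acetonitrile baseline.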
# [9] = read-out: xenobiotic metabolism (CYP2C9), CYP2C9 (gene 1559); assay: CLD_CYP2C9_6hr: CellzDirect (CLD) Gene Expression Assay for xenobiotic metabolism (CYP2C9) at 6 hours (AID 2283664)
# Outline: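 Primary human hepatocytes dosed daily with test chemicals at multiple concentrations; harvested at 6 h. CYP2C9 mRNA induction measured by qNPA chemiluminescence. Gain of signal fitted against 0.2% DMSO vehicle; cytotoxicity annotated from phase-contrast morphology.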
# [10] = molecular target: human Peroxisome Proliferator-activated Receptor delta (PPARd), PPARD (gene 5467) (UniProt Q03181); assay: ATG_PPARd_TRANS: Attagene TRANS-FACTORIAL HepG2 Assay for human Peroxisome Proliferator-activated Receptor delta (PPARd) (AID 2283002)
# Outline: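 Fluorescence from capillary electrophoresis of labelled RT-PCR reporter fragments gives the signal; DMSO sets baseline. Cells: HepG2 transiently carrying GAL4-UAS reporter units plus chimeric nuclear receptor-Gal4 proteins, exposed to chemicals for 24 h.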
# [11] = molecular target: Peroxisome proliferator-activated receptor gamma (Homo sapiens) (UniProt P37231); assay: ATG_PPARg_TRANS: Attagene TRANS-FACTORIAL HepG2 Assay for human Peroxisome Proliferator-activated Receptor-gamma (PPARg) (AID 2283007)
# Outline: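 Twenty-four hours after chemical dosing of transiently transfected HepG2 cells, isolated RNA was converted to cDNA, reporter sequences amplified and 6-FAM-labelled, then HpaI-digested and analysed by capillary electrophoresis. Signal increase against DMSO was fitted.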
# [12] = molecular target: Nuclear receptor subfamily 1 group I member 2 (Homo sapiens) (UniProt O75469); assay: ATG_PXR_TRANS: Attagene TRANS-FACTORIAL HepG2 Assay for human Pregnane X Receptor (PXR) (AID 2283008)
# Outline: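 Fluorescence intensity of FAM-labelled, HpaI-digested reporter amplicons, separated by capillary electrophoresis, quantifies induction. HepG2 cells with PXR-Gal4 trans-reporter system were exposed 24 h; DMSO defines baseline.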
# [13] = molecular target: sheep Cyclooxygenase-1 (Cox1), PTGS1 (gene 443551) (UniProt P05979); assay: NVS_ENZ_oCOX1: NovaScreen (NVS) Enzymatic Assay for sheep Cyclooxygenase-1 (Cox1) (AID 2283239);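 note: actives reduce cyclooxygenase activity so potencies are for inhibitors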
# Outline: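 Absorbance read-out of cyclooxygenase activity in a cell-free preparation from sheep seminal vesicles, taken 0.66 hour after dosing. Initial testing was in duplicate at 25 uM, and confirmatory testing was run in concentration series.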
# [14] = molecular target: Norway rat Vesicular Monoamine Transporter (VMAT2), neurotransmitter transporter, Slc18a2 (gene 25549) (UniProt Q01827); assay: NVS_TR_rVMAT2: NovaScreen (NVS) Transporter Assay for Norway rat Vesicular Monoamine Transporter (VMAT2), neurotransmitter transporter (AID 2283376);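 note: actives lower the bound radioligand signal below the DMSO level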
# Outline: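 Radioligand displacement binding on rat forebrain tissue preparation, filter-based scintillation read-out 1 hour after dosing. Primary screen in duplicate at 25 uM, then concentration series for actives; loss of signal versus DMSO.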
# [15] = CCTE_Harrill_HTTr_Viability_MCF7: CCTE's 6-hour Cell Viability Assessment for the High-Throughput Transcriptomics (HTTr) Platform, in MCF-7 cells cultured in DMEM + 10% fetal bovine serum, Harrill Lab (AID 2284010; active = hit-call score of the fitted dose curve at least 0.9, where 1 is the maximum; inactive = score below 0.9)
# Outline: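 MCF-7 cells in DMEM + 10% FBS, 384-well, exposed 6 h to an eight-point dilution series. Membrane integrity scored by high-content imaging of propidium iodide exclusion; bidirectional fit versus DMSO.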
# [16] = CCTE_Harrill_HTTr_Apoptosis_MCF7: CCTE's 6-hour Apoptosis Assessment for the High-Throughput Transcriptomics (HTTr) Platform, in MCF-7 cells cultured in DMEM + 10% fetal bovine serum, Harrill Lab (AID 2284011; active = hit-call score of the fitted dose curve at least 0.9, where 1 is the maximum; inactive = score below 0.9)
# Outline: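 MCF-7 (DMEM + 10% FBS), 384-well; 8-pt dilution series, 6 h chemical exposure; caspase-3/7 activation via CellEvent Caspase 3/7 Green, HCI; bidirectional fit vs DMSO.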
# [17] = molecular target: human Ephrin type-A Receptor 2 (EphA2), EPHA2 (gene 1969) (UniProt P29317); assay: NVS_ENZ_hEphA2: NovaScreen (NVS) Enzymatic Assay for human Ephrin type-A Receptor 2 (EphA2) (AID 2283155)
# Outline: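 Cell-free recombinant EphA2 kinase with specific substrate, 1 h, fluorescence with electrophoretic mobility-shift separation of substrate and product. Primary screen at 25 uM in duplicate; hits retested in singleton concentration-response up to 50 uM, referenced to DMSO.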
# [18] = molecular target: human Protein Tyrosine Phosphatase Non-receptor Type 2 (PTPN2), PTPN2 (gene 5771) (UniProt P17706); assay: NVS_ENZ_hPTPN2: NovaScreen (NVS) Enzymatic Assay for human Protein Tyrosine Phosphatase Non-receptor Type 2 (PTPN2) (AID 2283207)
# Outline: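 Cell-free recombinant enzyme with fluorescent substrate, product separated by electrophoretic mobility shift; read 1 h after dosing. Primary screen single concentration (25 uM) in duplicate; actives followed in concentration series; loss of signal versus DMSO.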
# Androgen receptor (Homo sapiens), sequence (P10275 whole entry, looked up, the tested form may be a part): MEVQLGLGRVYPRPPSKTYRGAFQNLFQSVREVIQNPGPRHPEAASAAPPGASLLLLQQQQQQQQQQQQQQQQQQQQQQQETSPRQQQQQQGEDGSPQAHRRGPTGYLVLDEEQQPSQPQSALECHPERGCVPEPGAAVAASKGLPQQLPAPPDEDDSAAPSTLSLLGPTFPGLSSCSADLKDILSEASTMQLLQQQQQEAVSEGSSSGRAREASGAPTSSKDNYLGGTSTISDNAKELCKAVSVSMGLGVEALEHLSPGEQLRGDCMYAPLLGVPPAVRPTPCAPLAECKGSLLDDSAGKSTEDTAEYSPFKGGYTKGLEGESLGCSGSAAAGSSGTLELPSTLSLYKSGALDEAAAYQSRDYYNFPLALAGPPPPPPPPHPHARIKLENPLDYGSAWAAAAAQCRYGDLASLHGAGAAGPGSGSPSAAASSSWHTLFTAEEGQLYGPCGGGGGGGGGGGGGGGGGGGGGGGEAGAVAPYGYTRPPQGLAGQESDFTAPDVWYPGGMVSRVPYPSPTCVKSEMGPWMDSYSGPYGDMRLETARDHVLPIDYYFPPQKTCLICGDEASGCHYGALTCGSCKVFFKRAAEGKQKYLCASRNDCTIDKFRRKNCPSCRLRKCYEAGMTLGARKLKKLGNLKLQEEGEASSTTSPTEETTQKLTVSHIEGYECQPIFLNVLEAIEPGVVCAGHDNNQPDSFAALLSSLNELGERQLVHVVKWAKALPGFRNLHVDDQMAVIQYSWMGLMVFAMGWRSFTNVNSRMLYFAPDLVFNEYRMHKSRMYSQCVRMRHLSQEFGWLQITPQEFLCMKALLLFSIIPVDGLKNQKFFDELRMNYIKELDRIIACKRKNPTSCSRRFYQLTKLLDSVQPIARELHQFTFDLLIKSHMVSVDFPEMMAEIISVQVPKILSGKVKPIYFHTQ
# human CYP4F12, CYP4F12 (gene 66002), sequence (Q9HCS2 whole entry, looked up): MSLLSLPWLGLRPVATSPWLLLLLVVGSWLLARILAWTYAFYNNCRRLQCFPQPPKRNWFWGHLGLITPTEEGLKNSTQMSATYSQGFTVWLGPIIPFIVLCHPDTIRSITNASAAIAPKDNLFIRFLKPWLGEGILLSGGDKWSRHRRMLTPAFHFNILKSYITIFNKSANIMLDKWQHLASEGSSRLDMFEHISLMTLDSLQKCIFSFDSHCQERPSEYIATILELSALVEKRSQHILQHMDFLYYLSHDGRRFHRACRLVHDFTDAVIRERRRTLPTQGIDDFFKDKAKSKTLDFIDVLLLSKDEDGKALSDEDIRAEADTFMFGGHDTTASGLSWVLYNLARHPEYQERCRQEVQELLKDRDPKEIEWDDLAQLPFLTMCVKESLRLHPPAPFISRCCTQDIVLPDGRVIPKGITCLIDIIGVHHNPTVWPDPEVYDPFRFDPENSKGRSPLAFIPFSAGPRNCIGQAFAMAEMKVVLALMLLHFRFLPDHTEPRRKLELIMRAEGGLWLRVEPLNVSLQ
# human CYP2J2, CYP2J2 (gene 1573), sequence (P51589 whole entry, looked up): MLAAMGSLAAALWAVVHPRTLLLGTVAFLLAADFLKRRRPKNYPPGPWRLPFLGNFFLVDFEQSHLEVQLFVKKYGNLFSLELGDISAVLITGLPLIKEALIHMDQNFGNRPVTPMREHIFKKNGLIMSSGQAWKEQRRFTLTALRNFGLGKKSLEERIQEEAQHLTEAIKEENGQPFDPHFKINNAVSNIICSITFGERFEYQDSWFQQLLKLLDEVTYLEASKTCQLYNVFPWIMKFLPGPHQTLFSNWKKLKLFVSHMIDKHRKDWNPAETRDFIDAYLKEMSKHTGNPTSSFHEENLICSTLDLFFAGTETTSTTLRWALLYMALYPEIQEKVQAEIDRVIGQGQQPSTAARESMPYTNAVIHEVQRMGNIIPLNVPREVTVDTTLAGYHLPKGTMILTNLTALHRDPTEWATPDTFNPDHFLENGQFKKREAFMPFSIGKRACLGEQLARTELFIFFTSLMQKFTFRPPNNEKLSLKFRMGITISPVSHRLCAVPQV
# Peroxisome proliferator-activated receptor gamma (Homo sapiens), sequence (P37231 whole entry, looked up): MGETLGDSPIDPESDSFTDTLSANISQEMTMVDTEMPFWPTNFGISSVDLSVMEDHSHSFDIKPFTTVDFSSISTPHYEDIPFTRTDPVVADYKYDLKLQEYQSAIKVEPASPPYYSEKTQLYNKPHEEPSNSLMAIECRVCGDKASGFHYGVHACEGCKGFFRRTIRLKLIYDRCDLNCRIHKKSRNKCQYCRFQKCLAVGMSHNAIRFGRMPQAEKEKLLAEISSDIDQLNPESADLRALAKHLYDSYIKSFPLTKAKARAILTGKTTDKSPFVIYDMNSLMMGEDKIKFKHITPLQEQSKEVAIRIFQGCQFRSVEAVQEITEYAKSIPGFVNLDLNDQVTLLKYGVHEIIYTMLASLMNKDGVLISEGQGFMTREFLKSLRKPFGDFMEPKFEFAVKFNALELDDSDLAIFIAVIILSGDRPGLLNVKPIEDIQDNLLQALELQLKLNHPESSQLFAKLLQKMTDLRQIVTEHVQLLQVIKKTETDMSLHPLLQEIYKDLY
# rat CYP2D1, Cyp2d1 (gene 266684), sequence (P10633 whole entry, looked up): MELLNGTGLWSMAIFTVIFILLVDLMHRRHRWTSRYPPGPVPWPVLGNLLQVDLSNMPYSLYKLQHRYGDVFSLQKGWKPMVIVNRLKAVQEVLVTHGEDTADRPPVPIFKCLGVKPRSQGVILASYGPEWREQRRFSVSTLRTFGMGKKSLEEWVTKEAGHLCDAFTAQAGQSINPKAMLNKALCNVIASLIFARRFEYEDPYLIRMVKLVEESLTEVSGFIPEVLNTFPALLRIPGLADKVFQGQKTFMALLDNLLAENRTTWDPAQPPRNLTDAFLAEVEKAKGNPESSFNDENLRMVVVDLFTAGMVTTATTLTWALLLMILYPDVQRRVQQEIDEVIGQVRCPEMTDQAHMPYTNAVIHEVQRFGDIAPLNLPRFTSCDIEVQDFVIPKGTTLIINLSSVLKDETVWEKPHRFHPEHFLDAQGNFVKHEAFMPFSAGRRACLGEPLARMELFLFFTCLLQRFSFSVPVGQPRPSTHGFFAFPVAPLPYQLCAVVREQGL
# Protein deacetylase HDAC6 (Homo sapiens), sequence (Q9UBN7 whole entry, looked up): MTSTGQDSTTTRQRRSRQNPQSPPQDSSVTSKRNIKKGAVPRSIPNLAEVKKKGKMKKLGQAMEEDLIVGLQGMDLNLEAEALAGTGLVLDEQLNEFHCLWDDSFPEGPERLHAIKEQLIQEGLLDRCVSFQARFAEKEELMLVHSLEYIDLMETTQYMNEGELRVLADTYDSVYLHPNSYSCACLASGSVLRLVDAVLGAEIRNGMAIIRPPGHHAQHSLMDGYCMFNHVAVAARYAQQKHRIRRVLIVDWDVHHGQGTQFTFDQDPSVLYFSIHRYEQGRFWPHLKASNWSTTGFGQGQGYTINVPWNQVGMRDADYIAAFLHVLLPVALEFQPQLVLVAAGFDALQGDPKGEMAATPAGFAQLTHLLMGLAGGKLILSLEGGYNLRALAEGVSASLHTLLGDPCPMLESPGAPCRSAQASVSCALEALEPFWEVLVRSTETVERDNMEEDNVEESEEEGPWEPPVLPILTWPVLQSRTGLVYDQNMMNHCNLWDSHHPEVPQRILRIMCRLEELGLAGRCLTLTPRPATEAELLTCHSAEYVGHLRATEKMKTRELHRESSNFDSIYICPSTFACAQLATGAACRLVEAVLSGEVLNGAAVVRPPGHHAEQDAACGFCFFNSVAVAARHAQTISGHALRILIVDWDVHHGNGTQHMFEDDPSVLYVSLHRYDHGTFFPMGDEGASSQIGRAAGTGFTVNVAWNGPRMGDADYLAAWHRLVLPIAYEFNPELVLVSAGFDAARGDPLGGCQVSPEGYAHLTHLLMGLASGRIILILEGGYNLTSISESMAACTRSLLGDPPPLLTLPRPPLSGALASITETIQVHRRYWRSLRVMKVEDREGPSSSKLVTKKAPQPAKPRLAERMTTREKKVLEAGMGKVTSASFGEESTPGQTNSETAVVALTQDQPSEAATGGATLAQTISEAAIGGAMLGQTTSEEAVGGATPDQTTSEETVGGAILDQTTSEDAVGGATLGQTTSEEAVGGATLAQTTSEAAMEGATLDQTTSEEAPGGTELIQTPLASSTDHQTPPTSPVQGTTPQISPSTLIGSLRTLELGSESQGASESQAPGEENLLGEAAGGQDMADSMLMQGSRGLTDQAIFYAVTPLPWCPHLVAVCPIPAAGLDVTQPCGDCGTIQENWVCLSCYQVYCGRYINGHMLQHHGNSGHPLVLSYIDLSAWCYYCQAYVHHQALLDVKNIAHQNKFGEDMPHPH
# human Protein Tyrosine Phosphatase Non-receptor Type 2 (PTPN2), PTPN2 (gene 5771), sequence (P17706 whole entry, looked up): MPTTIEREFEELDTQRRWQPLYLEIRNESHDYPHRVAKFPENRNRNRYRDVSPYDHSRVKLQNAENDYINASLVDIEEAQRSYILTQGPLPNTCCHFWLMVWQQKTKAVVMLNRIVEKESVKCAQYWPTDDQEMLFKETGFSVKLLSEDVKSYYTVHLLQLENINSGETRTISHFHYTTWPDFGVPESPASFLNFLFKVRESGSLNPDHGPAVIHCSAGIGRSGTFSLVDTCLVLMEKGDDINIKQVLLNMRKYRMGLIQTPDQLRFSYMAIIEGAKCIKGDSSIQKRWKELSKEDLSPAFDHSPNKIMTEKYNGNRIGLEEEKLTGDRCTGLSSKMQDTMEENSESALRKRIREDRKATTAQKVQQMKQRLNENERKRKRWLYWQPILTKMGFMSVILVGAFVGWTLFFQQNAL
# human Peroxisome Proliferator-activated Receptor delta (PPARd), PPARD (gene 5467), sequence (Q03181 whole entry, looked up, the tested form may be a part): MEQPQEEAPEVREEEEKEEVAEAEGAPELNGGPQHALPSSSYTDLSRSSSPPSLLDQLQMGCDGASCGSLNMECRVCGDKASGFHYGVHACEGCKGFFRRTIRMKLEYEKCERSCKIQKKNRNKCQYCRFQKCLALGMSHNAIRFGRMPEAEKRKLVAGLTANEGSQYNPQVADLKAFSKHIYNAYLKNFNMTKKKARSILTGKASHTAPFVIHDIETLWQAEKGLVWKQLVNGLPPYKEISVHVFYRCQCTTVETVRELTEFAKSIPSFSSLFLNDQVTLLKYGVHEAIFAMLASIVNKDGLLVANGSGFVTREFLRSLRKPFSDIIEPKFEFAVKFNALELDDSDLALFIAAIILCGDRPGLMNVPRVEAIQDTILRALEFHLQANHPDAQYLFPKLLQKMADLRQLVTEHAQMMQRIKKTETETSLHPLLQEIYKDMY
structure (smiles),measurement,setting,value
OCC(F)(F)C(F)(F)C(F)(F)C(F)(F)C(F)(F)C(F)(F)C(F)(F)C(F)(F)C(F)(F)C(F)(F)C(F)(F)F,outcome,[1],inactive
same,outcome,[2],inactive
O=C=NCCCCCCN=C=O,AC50,[3],0.884 µM (active)
FC(F)(F)C(F)(F)C(F)(F)C(F)(F)C(F)(F)C(F)(F)C(F)(F)C(F)(F)F,outcome,[1],inactive
same,outcome,[2],inactive
OCC(F)(F)C(F)(F)C(F)(F)CO,outcome,[1],inactive
same,outcome,[2],inactive
O=P(O)(O)OCCC(F)(F)C(F)(F)C(F)(F)C(F)(F)C(F)(F)C(F)(F)F,outcome,[1],inactive
same,outcome,[2],inactive
C=C(C)C(=O)OCC(F)(F)C(F)(F)C(F)(F)F,outcome,[1],inactive
same,outcome,[2],inactive
CCOC(=O)CC(=O)C(F)(F)C(F)(F)F,outcome,[1],inactive
same,outcome,[2],inactive
C=C(C)C(=O)OCCC(F)(F)C(F)(F)C(F)(F)C(F)(F)C(F)(C(F)(F)F)C(F)(F)F,outcome,[1],inactive
same,outcome,[2],inactive
CC1=CC(=O)/C(=C(/C)O)C(=O)O1,AC50,[3],1.52 µM (active)
O=P(O)(O)CCC(F)(F)C(F)(F)C(F)(F)C(F)(F)C(F)(F)C(F)(F)F,outcome,[1],inactive
same,outcome,[2],inactive
C=CC(F)(F)C(F)(F)C(F)(F)C(F)(F)C(F)(F)C(F)(F)C(F)(F)C(F)(F)C=C,outcome,[1],inactive
same,outcome,[2],inactive
CC(=O)[C@H]1CC[C@H]2[C@@H]3CCC4=CC(=O)CC[C@]4(C)[C@H]3CC[C@]12C,outcome,[3],inactive
same,AC50,[4],4.82 µM (active)
same,outcome,[5],inactive
same,outcome,[6],inactive
C#CCOC(=O)[C@@H](C)Oc1ccc(Oc2ncc(Cl)cc2F)cc1,AC50,[7],189 nM (active)
same,AC50,[8],3.73 µM (active)
same,outcome,[9],inactive
O=[N+]([O-])c1ccccc1Cl,outcome,[10],inactive
same,outcome,[11],inactive
same,outcome,[12],inactive
same,outcome,[13],inactive
same,outcome,[14],inactive
same,outcome,[15],inactive
same,outcome,[16],inactive
CCOC(=O)NCCOc1ccc(Oc2ccccc2)cc1,outcome,[7],inactive
same,outcome,[17],inactive
same,outcome,[18],inactive
NC(=O)C(F)(F)C(F)(F)C(F)(F)C(F)(F)F,outcome,[1],inactive
same,outcome,[2],inactive
O=S(=O)(O)CCC(F)(F)C(F)(F)C(F)(F)C(F)(F)F,outcome,[1],inactive
same,outcome,[2],inactive
C#C[C@]1(O)CC[C@H]2[C@@H]3CCc4cc(O)ccc4[C@H]3CC[C@@]21C,AC50,[7],878 nM (active) and 2.68 µM (active) and 672 nM (active)
same,outcome,[6],inactive
